# Screen size: about 5,500 compounds; about 2,000 (36%) were called active. Not shown: some 18% with an inconclusive outcome. Some of the results follow. Values without a mark were called inactive. No stated cut-off is given here; in the data, active means normalized growth mostly below about 0.91 (no sharp cut-off); inconclusive means no clear call, values can overlap the other calls; inactive means mostly above about 0.92.
# Experiment: chemical genetic growth profiling, strain panel (AID 1159580);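 further: tested at 20 µM; growth read once vehicle control cultures reached saturation at 30 °C; 1 = growth at the plate median or of vehicle wells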
# Settings: growth OD
compound,measurement,setting,value
N#CC1COc2ccccc2O1 (centres undefined),normalized growth,"S. cerevisiae deletion strains, locus YAL013W, strain DEP1, stronger effect = lower value",1.01
same,normalized growth,"S. cerevisiae deletion strains, locus YBR229C, strain ROT2, stronger effect = lower value",0.993
same,normalized growth,"S. cerevisiae deletion strains, locus YDL101C, strain DUN1, stronger effect = lower value",1.01
same,normalized growth,"S. cerevisiae deletion strains, locus YDR150W, strain NUM1, stronger effect = lower value",1.03
same,normalized growth,"S. cerevisiae deletion strains, locus YEL061C, strain CIN8, stronger effect = lower value",1.01
same,normalized growth,"S. cerevisiae deletion strains, locus YGR078C, strain PAC10, stronger effect = lower value",0.999
same,normalized growth,"S. cerevisiae deletion strains, locus YGR229C, strain SMI1, stronger effect = lower value",0.999
same,normalized growth,"S. cerevisiae deletion strains, locus YHR030C, strain SLT2, stronger effect = lower value",1.03
same,normalized growth,"S. cerevisiae deletion strains, locus YHR087W, strain rtc3, stronger effect = lower value",0.989
same,normalized growth,"S. cerevisiae deletion strains, locus YJR043C, strain POL32, stronger effect = lower value",1.03
same,normalized growth,"S. cerevisiae deletion strains, locus YJR075W, strain HOC1, stronger effect = lower value",0.973
same,normalized growth,"S. cerevisiae deletion strains, locus YKL190W, strain CNB1, stronger effect = lower value",1.02
same,normalized growth,"S. cerevisiae deletion strains, locus YLR039C, strain RIC1, stronger effect = lower value",1
same,normalized growth,"S. cerevisiae deletion strains, locus YLR058C, strain SHM2 (second series), stronger effect = lower value",0.994
same,normalized growth,"S. cerevisiae deletion strains, locus YLR085C, strain ARP6, stronger effect = lower value",1.01
same,normalized growth,"S. cerevisiae deletion strains, locus YLR262C, strain YPT6, stronger effect = lower value",0.997
same,normalized growth,"S. cerevisiae deletion strains, locus YML094W, strain GIM5, stronger effect = lower value",1.01
same,normalized growth,"S. cerevisiae deletion strains, locus YMR219W, strain ESC1, stronger effect = lower value",0.999
same,normalized growth,"S. cerevisiae deletion strains, locus YMR263W, strain SAP30, stronger effect = lower value",1.03
same,normalized growth,"S. cerevisiae deletion strains, locus YMR307W, strain GAS1, stronger effect = lower value",1.1
same,normalized growth,"S. cerevisiae deletion strains, locus YNL153C, strain GIM3, stronger effect = lower value",0.996
same,normalized growth,"S. cerevisiae deletion strains, locus YNL298W, strain CLA4 (second series), stronger effect = lower value",1.04
same,normalized growth,"S. cerevisiae deletion strains, locus YNL322C, strain KRE1, stronger effect = lower value",0.984
same,normalized growth,"S. cerevisiae deletion strains, locus YNR030W, strain Alg12, stronger effect = lower value",1.01
same,normalized growth,"S. cerevisiae deletion strains, locus YPL055C, strain LGE1, stronger effect = lower value",1.13
same,normalized growth,"S. cerevisiae deletion strains, locus YPL241C, strain CIN2, stronger effect = lower value",0.998
same,normalized growth,"S. cerevisiae deletion strains, locus YPR135W, strain CTF4, stronger effect = lower value",1.04
same,normalized growth,"S. cerevisiae strains, strain wild type, stronger effect = lower value",1.01
S=c1ccss1,normalized growth,"S. cerevisiae deletion strains, locus YAL021C, strain ccr4, stronger effect = lower value",0.679 (active)
same,normalized growth,"S. cerevisiae deletion strains, locus YAL026C, strain drs2, stronger effect = lower value",0.779 (active)
same,normalized growth,"S. cerevisiae deletion strains, locus YAL030W, strain snc1, stronger effect = lower value",0.997
same,normalized growth,"S. cerevisiae deletion strains, locus YBL061C, strain skt5, stronger effect = lower value",0.989
same,normalized growth,"S. cerevisiae deletion strains, locus YBR009C, strain hhf1, stronger effect = lower value",0.915
same,normalized growth,"S. cerevisiae deletion strains, locus YBR023C, strain chs3, stronger effect = lower value",0.972
same,normalized growth,"S. cerevisiae deletion strains, locus YBR171W, strain sec66, stronger effect = lower value",0.994
same,normalized growth,"S. cerevisiae deletion strains, locus YBR231C, strain swc5, stronger effect = lower value",0.895 (active)
same,normalized growth,"S. cerevisiae deletion strains, locus YBR279W, strain paf1, stronger effect = lower value",0.948
same,normalized growth,"S. cerevisiae deletion strains, locus YCL011C, strain gbp2, stronger effect = lower value",0.916
same,normalized growth,"S. cerevisiae deletion strains, locus YCL016C, strain dcc1, stronger effect = lower value",0.977
same,normalized growth,"S. cerevisiae deletion strains, locus YCL069W, strain vba3, stronger effect = lower value",1
same,normalized growth,"S. cerevisiae deletion strains, locus YCR088W, strain abp1, stronger effect = lower value",1
same,normalized growth,"S. cerevisiae deletion strains, locus YDL005C, strain med2, stronger effect = lower value",0.987
same,normalized growth,"S. cerevisiae deletion strains, locus YDL040C, strain nat1, stronger effect = lower value",0.985
same,normalized growth,"S. cerevisiae deletion strains, locus YDR001C, strain nth1, stronger effect = lower value",1
same,normalized growth,"S. cerevisiae deletion strains, locus YDR069C, strain doa4, stronger effect = lower value",0.835 (active)
same,normalized growth,"S. cerevisiae deletion strains, locus YDR137W, strain rgp1, stronger effect = lower value",0.805 (active)
same,normalized growth,"S. cerevisiae deletion strains, locus YDR159W, strain sac3, stronger effect = lower value",1.06
same,normalized growth,"S. cerevisiae deletion strains, locus YDR195W, strain ref2",1.1
same,normalized growth,"S. cerevisiae deletion strains, locus YDR297W, strain sur2, stronger effect = lower value",0.993
same,normalized growth,"S. cerevisiae deletion strains, locus YDR334W, strain swr1, stronger effect = lower value",0.931
same,normalized growth,"S. cerevisiae deletion strains, locus YDR335W, strain msn5, stronger effect = lower value",0.992
same,normalized growth,"S. cerevisiae deletion strains, locus YDR392W, strain spt3, stronger effect = lower value",1.02
same,normalized growth,"S. cerevisiae deletion strains, locus YEL003W, strain gim4, stronger effect = lower value",1.01
same,normalized growth,"S. cerevisiae deletion strains, locus YEL037C, strain rad23, stronger effect = lower value",0.984
same,normalized growth,"S. cerevisiae deletion strains, locus YEL061C, strain CIN8 (second series), stronger effect = lower value",1.01
same,normalized growth,"S. cerevisiae deletion strains, locus YER015W, strain faa2, stronger effect = lower value",0.984
same,normalized growth,"S. cerevisiae deletion strains, locus YER016W, strain bim1, stronger effect = lower value",0.984
same,normalized growth,"S. cerevisiae deletion strains, locus YER111C, strain swi4, stronger effect = lower value",1.01
same,normalized growth,"S. cerevisiae deletion strains, locus YER155C, strain BEM2 (second series), stronger effect = lower value",0.979
same,normalized growth,"S. cerevisiae deletion strains, locus YFR010W, strain ubp6, stronger effect = lower value",0.839 (active)
same,normalized growth,"S. cerevisiae deletion strains, locus YGL167C, strain pmr1, stronger effect = lower value",1
same,normalized growth,"S. cerevisiae deletion strains, locus YGL173C, strain kem1, stronger effect = lower value",0.926
same,normalized growth,"S. cerevisiae deletion strains, locus YGL227W, strain vid30, stronger effect = lower value",1.01
same,normalized growth,"S. cerevisiae deletion strains, locus YGL240W, strain doc1, stronger effect = lower value",0.96
same,normalized growth,"S. cerevisiae deletion strains, locus YGL253W, strain hxk2, stronger effect = lower value",0.818 (active)
same,normalized growth,"S. cerevisiae deletion strains, locus YHR013C, strain ard1, stronger effect = lower value",0.77 (active)
same,normalized growth,"S. cerevisiae deletion strains, locus YHR027C, strain rpn1, stronger effect = lower value",0.943
same,normalized growth,"S. cerevisiae deletion strains, locus YHR142W, strain chs7, stronger effect = lower value",0.94
same,normalized growth,"S. cerevisiae deletion strains, locus YJL092W, strain hpr5, stronger effect = lower value",0.991
same,normalized growth,"S. cerevisiae deletion strains, locus YJL095W, strain BCK1 (second series), stronger effect = lower value",0.99
same,normalized growth,"S. cerevisiae deletion strains, locus YJL115W, strain asf1, stronger effect = lower value",0.994
same,normalized growth,"S. cerevisiae deletion strains, locus YJL129C, strain trk1, stronger effect = lower value",0.927
same,normalized growth,"S. cerevisiae deletion strains, locus YJL154C, strain vps35, stronger effect = lower value",0.997
same,normalized growth,"S. cerevisiae deletion strains, locus YJL164C, strain tpk1, stronger effect = lower value",0.956
same,normalized growth,"S. cerevisiae deletion strains, locus YJL166W, strain qcr8, stronger effect = lower value",0.914
same,normalized growth,"S. cerevisiae deletion strains, locus YJL187C, strain SWE1, stronger effect = lower value",0.965
same,normalized growth,"S. cerevisiae deletion strains, locus YKL160W, strain elf1, stronger effect = lower value",0.947
same,normalized growth,"S. cerevisiae deletion strains, locus YKR026C, strain gcn3, stronger effect = lower value",0.993
same,normalized growth,"S. cerevisiae deletion strains, locus YKR091W, strain srl3, stronger effect = lower value",0.992
same,normalized growth,"S. cerevisiae deletion strains, locus YLL001W, strain dnm1, stronger effect = lower value",0.939
same,normalized growth,"S. cerevisiae deletion strains, locus YLL026W, stronger effect = lower value",0.967
same,normalized growth,"S. cerevisiae deletion strains, locus YLL041C, strain sdh2, stronger effect = lower value",1
same,normalized growth,"S. cerevisiae deletion strains, locus YLR027C, strain aat2, stronger effect = lower value",0.943
same,normalized growth,"S. cerevisiae deletion strains, locus YLR221C, strain rsa3, stronger effect = lower value",0.924
same,normalized growth,"S. cerevisiae deletion strains, locus YLR258W, strain gsy2, stronger effect = lower value",0.965
same,normalized growth,"S. cerevisiae deletion strains, locus YLR262C, strain YPT6 (second series), stronger effect = lower value",0.866
same,normalized growth,"S. cerevisiae deletion strains, locus YLR320W, strain mms22, stronger effect = lower value",0.939
same,normalized growth,"S. cerevisiae deletion strains, locus YLR342W, strain FKS1, stronger effect = lower value",0.973
same,normalized growth,"S. cerevisiae deletion strains, locus YLR357W, strain rsc2, stronger effect = lower value",0.807 (active)
same,normalized growth,"S. cerevisiae deletion strains, locus YLR370C, strain arc18, stronger effect = lower value",0.929
same,normalized growth,"S. cerevisiae deletion strains, locus YLR384C, strain iki3, stronger effect = lower value",0.996
same,normalized growth,"S. cerevisiae deletion strains, locus YML120C, strain ndi1, stronger effect = lower value",1.02
same,normalized growth,"S. cerevisiae deletion strains, locus YMR058W, strain fet3, stronger effect = lower value",0.962
same,normalized growth,"S. cerevisiae deletion strains, locus YMR125W, strain sto1, stronger effect = lower value",1.04
same,normalized growth,"S. cerevisiae deletion strains, locus YMR129W, stronger effect = lower value",0.984
same,normalized growth,"S. cerevisiae deletion strains, locus YMR205C, strain PFK2, stronger effect = lower value",0.935
same,normalized growth,"S. cerevisiae deletion strains, locus YMR231W, strain pep5, stronger effect = lower value",0.995
same,normalized growth,"S. cerevisiae deletion strains, locus YNL071W, strain lat1, stronger effect = lower value",0.922
same,normalized growth,"S. cerevisiae deletion strains, locus YNL209W, strain ssb2, stronger effect = lower value",0.981
same,normalized growth,"S. cerevisiae deletion strains, locus YNL248C, strain rpa49, stronger effect = lower value",1.01
same,normalized growth,"S. cerevisiae deletion strains, locus YNL322C, strain KRE1 (second series), stronger effect = lower value",0.99
same,normalized growth,"S. cerevisiae deletion strains, locus YNR049C, strain mso1, stronger effect = lower value",1
same,normalized growth,"S. cerevisiae deletion strains, locus YOR001W, strain rrp6, stronger effect = lower value",0.98
same,normalized growth,"S. cerevisiae deletion strains, locus YOR070C, strain gyp1, stronger effect = lower value",0.911 (active)
same,normalized growth,"S. cerevisiae deletion strains, locus YOR080W, strain dia2, stronger effect = lower value",1
same,normalized growth,"S. cerevisiae deletion strains, locus YOR083W, strain WHI5, stronger effect = lower value",0.857 (active)
same,normalized growth,"S. cerevisiae deletion strains, locus YOR106W, strain vam3, stronger effect = lower value",0.646 (active)
same,normalized growth,"S. cerevisiae deletion strains, locus YOR265W, strain rbl2, stronger effect = lower value",0.992
same,normalized growth,"S. cerevisiae deletion strains, locus YOR270C, strain vph1, stronger effect = lower value",0.423 (active)
same,normalized growth,"S. cerevisiae deletion strains, locus YOR290C, strain snf2, stronger effect = lower value",0.866
same,normalized growth,"S. cerevisiae deletion strains, locus YPL051W, strain arl3, stronger effect = lower value",0.904 (active)
same,normalized growth,"S. cerevisiae deletion strains, locus YPL078C, strain atp4, stronger effect = lower value",0.872 (active)
same,normalized growth,"S. cerevisiae deletion strains, locus YPL106C, strain sse1, stronger effect = lower value",0.958
same,normalized growth,"S. cerevisiae deletion strains, locus YPL240C, strain hsp82, stronger effect = lower value",0.986

# Reference: PubChem BioAssay AID1159580 (chemical genetic matrix, 2015)
